# Compounds with a hit are over-represented: about 3.2% of the library has one in this group of screens.
# aDG glyco up = increases alpha dystroglycan glycosylation. Pro5-aDG cells, alpha-DG glycosylation AlphaScreen (IIH6); 0% Pro5, 100% B10-LARGE cell signal. activation, % at 10 µM. 0.22% of 360,000 active. AID 624168;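 active means activation of at least 8% versus controls, or a plate z-score of at least 8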;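 further: Pro5 are CHO cells carrying HIG-tagged alpha-DG that lacks glycosylation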
# H9c2 protect = protects H9c2 cardiomyocytes from peroxide injury; H2O2 injury protection, ATPLite, 2 h; protection from H2O2 cell death, % at 20 µM; 0.63% of 360,000 active;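 active means compounds giving at least 50% protection of heart cells from peroxide-induced death in the single-dose screen, raw or plate-pattern-corrected value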;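 further: 0% = DMSO wells with peroxide and 100% = DMSO wells without peroxide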
# CRFR2-BP ag = agonists of human CRF-binding protein/CRF-R2 receptor complex | HEK293 CRF-R2/CRF-BP, calcium dye fluorescence (FLIPR); percent of saturating CRF peptide response | activation, % at 13.2 µM | 0.46% of 350,000 active;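 active means activation of at least 50%, plus an integration ratio under a set limit after plate pattern correction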;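 further: plate controls were neutral control wells without compound for no effect and CRF at EC100 for full effect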
# FAS TE block = FAS thioesterase (human) inhibition; P49327; recombinant FAS-TE, OMFH fluorogenic substrate, fluorescence endpoint; inhibition, % at 15 µM; 0.67% of 360,000 active; AID 602261;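 active means compounds whose normalised, plate-corrected inhibition of enzyme fluorescence in the single-dose primary screen is 50% or more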;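 further: 0% = DMSO with enzyme and 100% = substrate without enzyme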
# Target sequence (P49327 whole entry, looked up): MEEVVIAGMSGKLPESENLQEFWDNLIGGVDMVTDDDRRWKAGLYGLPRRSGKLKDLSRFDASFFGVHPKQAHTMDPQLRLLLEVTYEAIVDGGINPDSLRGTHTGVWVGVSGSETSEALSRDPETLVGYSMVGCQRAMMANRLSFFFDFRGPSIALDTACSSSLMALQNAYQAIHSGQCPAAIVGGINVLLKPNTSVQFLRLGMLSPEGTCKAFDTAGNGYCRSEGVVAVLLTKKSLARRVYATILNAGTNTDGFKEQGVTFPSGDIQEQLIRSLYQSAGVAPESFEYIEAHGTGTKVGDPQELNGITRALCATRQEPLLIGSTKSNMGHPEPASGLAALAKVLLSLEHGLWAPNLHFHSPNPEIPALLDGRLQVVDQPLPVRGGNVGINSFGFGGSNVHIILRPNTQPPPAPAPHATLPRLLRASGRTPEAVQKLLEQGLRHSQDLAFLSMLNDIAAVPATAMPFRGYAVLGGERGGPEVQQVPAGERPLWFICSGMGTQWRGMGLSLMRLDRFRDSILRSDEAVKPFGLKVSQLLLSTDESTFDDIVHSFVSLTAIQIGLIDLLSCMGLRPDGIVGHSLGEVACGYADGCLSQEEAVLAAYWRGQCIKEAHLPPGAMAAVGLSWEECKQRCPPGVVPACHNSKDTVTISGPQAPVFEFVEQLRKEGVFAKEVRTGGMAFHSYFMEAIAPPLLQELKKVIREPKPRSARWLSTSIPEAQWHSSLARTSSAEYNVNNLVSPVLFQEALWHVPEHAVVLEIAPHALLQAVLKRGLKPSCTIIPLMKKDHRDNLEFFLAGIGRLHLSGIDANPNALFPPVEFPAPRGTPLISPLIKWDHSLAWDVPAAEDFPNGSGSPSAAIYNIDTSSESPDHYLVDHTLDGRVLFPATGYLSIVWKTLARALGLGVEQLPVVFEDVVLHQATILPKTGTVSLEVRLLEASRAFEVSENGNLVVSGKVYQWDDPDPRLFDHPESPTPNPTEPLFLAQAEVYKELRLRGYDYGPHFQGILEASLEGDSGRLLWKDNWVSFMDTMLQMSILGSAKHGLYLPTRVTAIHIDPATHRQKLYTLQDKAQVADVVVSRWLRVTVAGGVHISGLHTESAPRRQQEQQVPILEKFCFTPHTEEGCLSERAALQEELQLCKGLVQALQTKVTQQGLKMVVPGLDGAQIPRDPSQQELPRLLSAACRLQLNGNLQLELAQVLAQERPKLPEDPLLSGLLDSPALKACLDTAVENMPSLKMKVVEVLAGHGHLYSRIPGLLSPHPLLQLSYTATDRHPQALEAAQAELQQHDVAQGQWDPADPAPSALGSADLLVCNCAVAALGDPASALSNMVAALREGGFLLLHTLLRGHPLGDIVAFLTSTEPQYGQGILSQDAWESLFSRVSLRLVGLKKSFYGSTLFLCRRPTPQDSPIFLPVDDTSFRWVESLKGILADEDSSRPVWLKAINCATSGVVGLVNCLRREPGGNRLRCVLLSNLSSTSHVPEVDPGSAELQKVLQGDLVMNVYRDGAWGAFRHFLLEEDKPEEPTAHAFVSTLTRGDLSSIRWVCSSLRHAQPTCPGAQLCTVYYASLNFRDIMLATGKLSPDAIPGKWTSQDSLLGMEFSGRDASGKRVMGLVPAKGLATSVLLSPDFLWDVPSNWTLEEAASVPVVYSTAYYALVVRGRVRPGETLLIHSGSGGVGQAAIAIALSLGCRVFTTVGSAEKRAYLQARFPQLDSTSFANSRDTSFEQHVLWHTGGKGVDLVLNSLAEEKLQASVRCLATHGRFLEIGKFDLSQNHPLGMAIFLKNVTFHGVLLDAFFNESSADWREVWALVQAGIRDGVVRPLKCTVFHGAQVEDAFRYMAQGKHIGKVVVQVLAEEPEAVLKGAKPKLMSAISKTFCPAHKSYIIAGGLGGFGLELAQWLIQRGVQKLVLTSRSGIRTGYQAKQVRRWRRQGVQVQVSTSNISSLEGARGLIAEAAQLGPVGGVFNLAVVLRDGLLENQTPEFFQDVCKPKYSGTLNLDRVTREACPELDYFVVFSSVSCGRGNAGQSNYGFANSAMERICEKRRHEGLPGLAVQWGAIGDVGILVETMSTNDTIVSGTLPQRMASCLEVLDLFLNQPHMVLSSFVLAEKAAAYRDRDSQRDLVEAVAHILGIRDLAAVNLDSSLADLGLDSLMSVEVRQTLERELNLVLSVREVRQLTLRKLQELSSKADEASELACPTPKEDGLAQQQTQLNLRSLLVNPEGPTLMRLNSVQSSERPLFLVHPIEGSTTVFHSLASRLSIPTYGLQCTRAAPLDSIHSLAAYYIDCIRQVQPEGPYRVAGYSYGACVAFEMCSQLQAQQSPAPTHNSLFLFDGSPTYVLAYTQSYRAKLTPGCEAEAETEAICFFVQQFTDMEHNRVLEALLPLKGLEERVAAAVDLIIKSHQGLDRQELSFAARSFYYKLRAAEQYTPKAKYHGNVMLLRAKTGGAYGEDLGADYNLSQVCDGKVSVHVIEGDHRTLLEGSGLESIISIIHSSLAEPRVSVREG
# CRFR2-BP antag = blocks CRF-induced signaling of the CRF-BP/CRF-R2 complex; HEK293 CRF-R2/CRF-BP, CRF-induced calcium fluorescence; inhibition, % at 11.8 µM; 0.59% of 350,000 active;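 active means inhibition of the ligand-induced calcium signal above about 50% at the single tested concentration, limit read from the data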
# PfGluPho inh = PfG6PD (Plasmodium falciparum) enzyme inhibition | PfGluPho enzyme, NADPH resazurin-diaphorase fluorescence | 0.78% of 350,000 active | inhibition, % at 20 µM;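 active means inhibition reaching at least a set limit at 20 µM in the primary screen, cut at about 59% in these data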;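 further: 0% = DMSO wells with substrate and 100% = DMSO wells lacking glucose-6-phosphate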
# An asterisk follows results filed as active; x = not tested or not shown.
SMILES,aDG glyco up,H9c2 protect,CRFR2-BP ag,FAS TE block,CRFR2-BP antag,PfGluPho inh
CCOCCCn1c(=S)[nH]c2cc(C(=O)NC3CCCC(C)C3C)ccc2c1=O (stereo unspecified),0,0,0,-1,-6,-7
O=C(NC(O)C(=O)c1cccs1)c1cccnc1 (stereo unspecified),0,83*,0,-2,-28,8
COc1ccccc1NC(=O)C(C)OC(=O)Cc1n[nH]c(=O)c2ccccc12 (stereo unspecified),0,66*,1,-4,-14,1
CCOc1ccc(N(C)c2ccc(/C=C3/SC(=S)NC3=O)cc2)cc1,0,-10,68*,7,-52,-18
CC[C@@]1(O)C(=O)OCc2c1cc1n(c2=O)Cc2cc3c(CN(C)C)c(O)ccc3nc2-1,0,10,231*,-82,-242,30
Cc1cc(C)c(C#N)c(N2CCOCC2)n1,0,16,0,-9,1,5
O=C(NC(=S)N1CCCCCC1)c1ccc(Cl)cc1Cl,0,4,2,-6,-17,2
CCN(CC)C(=S)Nc1cc(C(=O)OC)ccc1C(=O)OC,0,0,0,-6,8,-12
N#CC1=C2SCN(Cc3ccccc3)CN2C(=O)CC1c1ccc2c(c1)OCO2 (stereo unspecified),0,12,1,-2,-12,61*
O=C(c1cc(-c2ccc(Cl)cc2)n(-c2ccc(Cl)cc2)n1)N1CCOCC1,1,-8,-1,24,5,34
O=C(Nc1nc2ccc(S(=O)(=O)N3CCCCC3)cc2s1)c1ccncc1,0,-7,-1,2,-9,-27
Oc1ccc(O)c(Cc2nc3ccccc3s2)c1,0,-8,0,0,53*,17
CCCc1cc(=O)oc2cc(OC(C)C(=O)NC3CC(C)(C)NC(C)(C)C3)ccc12 (stereo unspecified),1,-2,0,-3,-5,-6
C[C@@H]1CN([C@H](C)CO)C(=O)CCCn2cc(nn2)CO[C@H]1CN(C)C(=O)c1ccc2ccn(C)c2c1,0,4,x,-5,x,x
Cc1ccc(SCC(=O)Nc2ccc(N3CCN(c4ccccc4)CC3)c(F)c2)cc1,0,1,0,-3,0,5
CNC(=O)CC1C(=O)N(c2ccc(F)cc2)C(=S)N1NC(=O)c1ccc(Cl)cc1 (stereo unspecified),0,2,8,-4,-16,5
O=C1/C(=C\c2ccc(Br)cc2)SC(=S)N1NS(=O)(=O)c1ccccc1,0,-9,0,28,58*,8
CC1(C)CC(NC(=O)c2cccc(S(=O)(=O)N(Cc3ccccc3)c3ccccc3)c2)CC(C)(C)N1,6.8*,-18,-1,-6,-8,-2
Fc1ccc(N=c2ssnc2Cl)c(F)c1,0,-17,70*,-1,-10,87*
CN1CCN(/C=N/c2sc3c(c2C#N)CCCCC3)CC1,-1,9,-1,-3,17,6
COc1ccc(C(CC(=O)N2CCN(c3ccccc3)CC2)c2c(OC)cc(OC)c3ccc(=O)oc23)cc1 (stereo unspecified),0,51*,2,24,19,1
Cc1ccc2occ(/C=N/NC(=O)c3ccc(Cl)cc3)c(=O)c2c1,0,0,1,4,-26,7
S=c1[nH]nc(CCCc2n[nH]c(=S)o2)o1,0,7,-1,-9,6,12
CC(OC(=O)Cn1[nH]c(=O)c2ccccc2c1=O)C(=O)Nc1ccc(F)cc1 (stereo unspecified),0,62*,2,-3,-19,4
COc1ccc(-c2nc(C(=O)O)cs2)cc1OC,0,8,-3,-3,-17,-4
SMILES,aDG glyco up,H9c2 protect,CRFR2-BP ag,FAS TE block,CRFR2-BP antag,PfGluPho inh
COc1ccccc1NC(=O)CCSc1nnc(-c2ccncc2)o1,0,2,0,-5,-7,11
CCc1nc2ccc(C(=O)Nc3cccc(OCC(=O)N(C)C)c3)cn2c1N(CCC(C)C)CCN(C)C,0,10,x,-8,x,x
COc1cc(C(=O)Nc2nc(OC)c(-c3ccccc3)c(OC)n2)cc(OC)c1OC,0,70*,0,9,21,10
COc1ccc(C(=O)Nc2nc(-c3ccccn3)cs2)cc1S(=O)(=O)N1CCOCC1,1,54*,1,-2,-9,47
Cc1cc(NC(=O)CN2CCN(S(=O)(=O)c3ccc4ccccc4c3)CC2)no1,0,2,3,6,50*,-10
Cc1ccc(C(=O)N2CCN(c3ccccc3F)CC2)cc1S(=O)(=O)N1CCOCC1,0,-2,-1,-8,-1,-11
CC(=O)N1N=C(c2cccc(Cl)c2)OC1c1cccc([N+](=O)[O-])c1 (stereo unspecified),0,1,-2,39,-14,5
Cn1c(SCC(=O)N2CCc3ccccc32)nc2cccnc21,0,-3,0,-8,3,25
CSc1ncc(C(=O)Nc2ccccc2)cn1,0,-2,0,-7,-4,4
CC1=NN2C(=N)/C(=C\c3cc(C)n(-c4ccccc4)c3C)C(=O)N=C2S1,0,-6,1,-3,-26,-26
CC(OC(=O)C1CSC2(c3ccc(F)cc3)CCC(=O)N12)C(=O)NC(N)=O (stereo unspecified),0,7,6,-2,-2,-3
O=C(C1=NN(c2ccccc2)C2C(=O)N(c3ccccc3)C(=O)C12)c1ccccc1 (stereo unspecified),0,1,68*,24,-79,-11
CN1CCN(C2=CC3=CC(=C(C#N)C#N)CCC3CC2)CC1 (stereo unspecified),0,34,241*,-128,-172,0
Cc1ccc(OCc2ccc(C(=O)NN)o2)c([N+](=O)[O-])c1,0,7,0,-5,-2,5
O=C(CC12CC3CC(CC(C3)C1)C2)NC(=S)Nc1ccc(CN2CCOCC2)cc1,0,-18,-1,12,-18,19
O=C1c2cccc3cccc(c23)C(=O)N1CCO,0,-1,-3,-4,-6,-17
Cc1cc2nc(C3CCCCC3)c(CC(C)(C)C)n2c(C)c1Br,0,5,x,3,x,x
CC1(C)CC(=O)C2=C(C1)OC(N)=C(C#N)C2c1cc2c(cc1[N+](=O)[O-])OCO2 (stereo unspecified),0,-19,96*,-30,-40,21
O=c1c2ccccc2c(/C=N/c2ncn[nH]2)c(O)n1Cc1ccccc1,0,8,-1,-152,-2,2
Cc1nc(-c2ccncc2)nc(NCCNc2ccc(C(F)(F)F)cn2)c1Cl,1,-7,3,4,118*,9
O=C(O)c1cccc(CN2C(=O)SC(Nc3cccc4ccccc34)C2=O)c1 (stereo unspecified),0,7,-1,1,3,-6
CC1Nc2ncnc(N3CCN(c4ccccc4)CC3)c2N(Cc2ccc(Cl)cc2)C1=O (stereo unspecified),0,61*,0,20,-12,10
COc1ccc(C=NNc2nc3c([nH]2)c(=O)n(C)c(=O)n3C)cc1,0,73*,-2,-7,-7,12
COc1ccc(O)c(CNn2c(-c3ccc(Br)cc3)nc3ccccc3c2=O)c1,0,50*,1,2,-4,7

# Assay outcomes as filed in PubChem.
